Experimental data published in PubChem BioAssay.
Some of the results follow. Calls of active or inactive are those of the source.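 Rule for the calls, unless noted: active = under 65% GFP response relative to DMSO; inconclusive = yeast strain with under 70 measured events; inactive = the rest.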

Assays:
[1] = inhibitors of CD8+ T cell-vesicle binding, pilot screen, LFA-1/ICAM-1 modulator project, MLPCN validation set, flow cytometry (AID 2523;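 active = response below a set limit, under 55% cells CD8-positive and vesicle-bound, and CD8 cells' 90th-percentile brightness under 279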;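 for vesicle binding response: mean PE anti-B7-1 fluorescence of CD8+ cells relative to row control; 100% = QL9-loaded vesicles with DMSO vehicle in the same plate row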); settings: 2C mouse CD8+ T cells, at 7 µM, stronger effect = lower value; double positive events: measured here: CD8+/vesicle+ event percentage
[2] = target: Integrin beta-1 (Homo sapiens) + Integrin alpha-4 (Homo sapiens) (UniProt P13612+P05556); assay: inhibition of HUTS-21 binding to VLA-4, pilot screen, VLA-4 allosteric modulator project, U937 cells, HUTS-21 mAb, flow cytometry, validation set (AID 2674;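 active = inhibition above 50%, about 3 SD of the validation set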;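 note: antibody binding induced by the VLA-4 ligand LDV present at three times its Kd; 0% = LDV ligand with antibody and no compound and 100% = antibody without LDV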); settings: HUTS-21 LIBS mAb binding, at 6.7 µM, stronger effect = higher value, binding induced by LDV ligand
[3] = target: Beta-adrenergic receptor kinase 1 (Homo sapiens) (UniProt P25098); assay: GRK2 binders displacing RNA aptamer, biochemical, validation, human GRK2, bead flow cytometry (AID 488806;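 active = aptamer binding inhibition above 30%, about 3 SD of noise from non-fluorescent compounds; inactive = inhibition at or below 30%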); settings: bead-bound GRK2, FAM-aptamer displacement, at 10 µM, stronger effect = higher value
[4] = target: Beta-2 adrenergic receptor (Homo sapiens) (UniProt P07550); assay: beta2AR agonists driving receptor internalization, pilot screen, cell-based, FAP fluorogen, flow cytometry, validation set (AID 504459;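 active = percent response above 42, roughly 3 SD of non-fluorescent test compounds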;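 note: agonist-driven loss of surface beta2AR via internalization measured by FAP dye flow cytometry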); settings: Am2.2-beta2AR cells, FAP surface receptor flow cytometry; at 10 µM; stronger effect = higher value
[5] = target: AP-2 complex subunit beta (Homo sapiens) (UniProt P63010); assay: inhibitors of arrestin peptide binding to AP2, pilot screen, biochemical, validation set, GST-AP2 beads, flow cytometry (AID 504541;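 active = inhibition above 54%, about 3 SD of non-fluorescent compounds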;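 note: AP2 carries R879A mutation and is captured from E. coli lysate; bead-bound FITC arrestin peptide fluorescence measuring arrestin peptide binding to AP2; 0% = DMSO wells and 100% = excess unlabeled arrestin peptide control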); settings: FITC arrestin peptide, at 10 µM, stronger effect = higher value, AP2 beta2 appendage fragment, R879A mutant
[6] = yeast V-ATPase proton transport modulators, S. cerevisiae, pHLuorin, HTS validation (AID 504600; in the data active = response above about 15%;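 note: plate controls were DMSO for no effect and reference compound for full effect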); settings: S. cerevisiae pHLuorin cytosolic pH, at 10 µM, stronger effect = higher value
[7] = tested on: anti-desmoglein-3 scFv antibody binding to human DSG3; assay: inhibitors of anti-DSG3 scFv binding to DSG3, pilot screen, biochemical, validation compound set, bead-based, flow cytometry (AID 588368;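 active = binding below the plate cutoff, the plate median minus 3 SD, with a reading above zero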;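 note: signal is the median channel fluorescence of bead-bound GFP antibody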); settings: Protein G beads, DSG3-Fc, scFv-GFP binding, at 10 µM, stronger effect = lower value
[8] = inhibitors of fungal efflux pumps CDR1, CDR2, MDR1, pilot screen, validation compound set, multiplex, phenotypic (AID 588506;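 active = efflux inhibition above 0.42, the validation set average plus 4 SD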;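 note: Nile Red retained in cells so higher fluorescence means more efflux inhibition; 0 = negative control wells and 1 = enniatin B 25 µM full block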); settings: S. cerevisiae pump-expressing triplex, Nile Red efflux flow cytometry; at 10 µM; stronger effect = higher value; the pumps come from Candida albicans
[9] = target: ATP-binding cassette sub-family B member 6 (Homo sapiens) (UniProt Q9NP58); assay: ABCB6 transporter inhibitors, pilot screen, K562-ABCB6 cells, flow cytometry, validation set (AID 588550;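 active = inhibition above the screen-wide mean plus 3 SD, about 51%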;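 note: 0% = DMSO wells and 100% = benzethonium chloride 70 µM positive control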); settings: K562-ABCB6 porphyrin accumulation, 1 h, at 10 µM, stronger effect = higher value
[10] = promoters of myeloid differentiation in arrested cells, primary screen, cell-based, GFP/MAC1 double positive, flow cytometry, validation set (AID 588685;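 active = differentiation response of at least 50%, scaled between solvent and reference control, from cells with both markers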;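 note: compound exposure lasts four days before antibody staining and flow analysis; 0% = DMSO wells and 100% = 5 µM fulvestrant positive control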); settings: ER-HoxA9 marrow cells, stronger effect = higher value, normalized: vehicle 0, fulvestrant 100
[11] = LAP4-GFP expression modulators in yeast, confirmation, cell-based, second cherry pick, flow cytometry (AID 2621;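 active = GFP signal as percent of the solvent control above about 150%, meaning raised reporter expression, limit read from the data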;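 note: ratio of well median GFP fluorescence to plate DMSO mean so 100% = DMSO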); settings: S. cerevisiae LAP4-GFP strain, 3 h, at 10 µM, stronger effect = higher value
[12] = modulators of MEP2-GFP levels in yeast, confirmation, S. cerevisiae, flow cytometry GFP, second cherry picks (AID 2622;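 active = GFP signal above 150% of the solvent control wells, that is a rise of more than half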;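 note: median channel GFP fluorescence of all gated yeast cells per well; ratio of median GFP to plate DMSO average so 100% = DMSO level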); settings: S. cerevisiae MEP2-GFP strain, 3 h, at 10 µM, stronger effect = higher value
[13] = RPL19A-GFP modulators in TOR pathway yeast, confirmation, cell-based, S. cerevisiae, flow cytometry, second cherry pick (AID 2623);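 note: median GFP channel fluorescence per well over the all cells gate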; settings: S. cerevisiae RPL19A-GFP strain, 3 h, at 10 µM, stronger effect = lower value, 100% means same as DMSO wells
[14] = modulators of CIT2-GFP expression in yeast, confirmation, flow cytometry, second cherry pick, single plex (AID 2624;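 active = GFP response vs DMSO above about 150%, limit read from the data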;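 note: median green fluorescence per well over all gated yeast cells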); settings: S. cerevisiae CIT2-GFP strain, 3 h, at 10 µM, stronger effect = higher value, DMSO control wells read 100%
[15] = AGP1-GFP expression modulators, hit retest, confirmation, cell-based, flow cytometry, S. cerevisiae, cherry pick set 2 (AID 2643;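 active = over 150 percent of DMSO response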;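 note: median GFP channel fluorescence over all cells without mother daughter split; sample median GFP divided by mean DMSO control so 100% equals DMSO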); settings: S. cerevisiae AGP1-GFP strain, 3 h, at 10 µM, stronger effect = higher value
[16] = superoxide lowering in aged yeast cells, pilot screen, validation compound set (AID 2706;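 active = superoxide response below 65% of plate, a cut near 3 SD across the whole screen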;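 note: yeast exposed to compound for one week at 30 degrees C before staining; 100% = mean of all compound wells on the same plate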); settings: S. cerevisiae aging, superoxide DHE fluorescence; at 10 µM, stronger effect = lower value
[17] = compound autofluorescence in yeast s288c, dose response, artefact control for yeast TOR pathway GFP screen, s288c strain (AID 2757;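 active = fluorescence span over the dose series, or activity score, above about 33, limit read from the data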;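 note: thousands of bead-calibrated equivalent soluble fluorophore molecules from median cell fluorescence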); settings: S. cerevisiae s288c, 520 nm autofluorescence, flow cytometry, 3 h; at 33 µM; stronger effect = higher value; zero means same as solvent-only cells

Chain of ATP-binding cassette sub-family B member 6 (Homo sapiens) (Q9NP58 whole entry, looked up): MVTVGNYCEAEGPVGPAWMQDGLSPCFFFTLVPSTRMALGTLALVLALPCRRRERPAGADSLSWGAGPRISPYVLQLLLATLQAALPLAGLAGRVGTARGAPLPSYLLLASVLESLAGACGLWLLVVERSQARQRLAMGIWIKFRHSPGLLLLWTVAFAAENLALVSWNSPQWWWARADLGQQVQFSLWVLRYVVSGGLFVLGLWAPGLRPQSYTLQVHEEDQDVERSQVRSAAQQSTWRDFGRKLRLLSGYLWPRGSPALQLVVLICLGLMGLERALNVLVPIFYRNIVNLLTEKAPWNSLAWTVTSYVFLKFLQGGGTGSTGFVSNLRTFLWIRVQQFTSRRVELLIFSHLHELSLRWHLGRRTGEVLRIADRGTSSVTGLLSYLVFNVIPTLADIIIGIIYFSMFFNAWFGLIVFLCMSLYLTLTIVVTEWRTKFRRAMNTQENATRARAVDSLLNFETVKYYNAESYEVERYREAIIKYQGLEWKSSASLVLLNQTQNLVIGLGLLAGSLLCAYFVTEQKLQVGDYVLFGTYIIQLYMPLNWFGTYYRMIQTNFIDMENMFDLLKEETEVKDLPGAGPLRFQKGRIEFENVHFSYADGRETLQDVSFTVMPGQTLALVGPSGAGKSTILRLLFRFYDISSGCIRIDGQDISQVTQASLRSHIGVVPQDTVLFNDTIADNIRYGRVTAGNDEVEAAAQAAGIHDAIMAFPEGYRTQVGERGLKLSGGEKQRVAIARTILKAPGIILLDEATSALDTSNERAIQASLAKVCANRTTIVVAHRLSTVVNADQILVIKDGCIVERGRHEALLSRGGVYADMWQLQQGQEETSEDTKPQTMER
Chain of AP-2 complex subunit beta (Homo sapiens) (P63010 whole entry, looked up, the tested form may be a part, one chain of several): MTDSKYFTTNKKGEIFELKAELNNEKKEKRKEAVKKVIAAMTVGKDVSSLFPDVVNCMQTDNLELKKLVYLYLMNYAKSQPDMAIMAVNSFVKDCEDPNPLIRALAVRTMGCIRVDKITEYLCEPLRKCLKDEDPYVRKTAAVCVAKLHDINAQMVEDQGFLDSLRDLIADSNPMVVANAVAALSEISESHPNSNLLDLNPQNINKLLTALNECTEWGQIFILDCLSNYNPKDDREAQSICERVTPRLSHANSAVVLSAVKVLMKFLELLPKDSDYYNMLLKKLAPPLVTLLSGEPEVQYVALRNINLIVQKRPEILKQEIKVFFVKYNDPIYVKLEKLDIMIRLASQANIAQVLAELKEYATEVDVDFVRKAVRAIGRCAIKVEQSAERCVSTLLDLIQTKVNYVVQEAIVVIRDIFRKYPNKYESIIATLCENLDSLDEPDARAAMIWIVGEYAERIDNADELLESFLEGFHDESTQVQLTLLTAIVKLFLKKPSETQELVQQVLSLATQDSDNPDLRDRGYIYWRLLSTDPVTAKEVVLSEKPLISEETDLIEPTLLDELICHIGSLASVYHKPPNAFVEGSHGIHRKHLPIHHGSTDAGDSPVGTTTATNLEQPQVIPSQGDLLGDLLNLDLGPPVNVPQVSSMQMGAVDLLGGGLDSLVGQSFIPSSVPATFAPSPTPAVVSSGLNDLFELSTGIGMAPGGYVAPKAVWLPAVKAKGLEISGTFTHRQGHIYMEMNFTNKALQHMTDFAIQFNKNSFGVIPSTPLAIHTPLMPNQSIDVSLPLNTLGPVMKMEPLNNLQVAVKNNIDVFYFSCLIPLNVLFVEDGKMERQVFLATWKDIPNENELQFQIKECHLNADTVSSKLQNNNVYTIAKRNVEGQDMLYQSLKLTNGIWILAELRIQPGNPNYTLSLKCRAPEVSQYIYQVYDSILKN
Chain of Beta-2 adrenergic receptor (Homo sapiens) (P07550 whole entry, looked up): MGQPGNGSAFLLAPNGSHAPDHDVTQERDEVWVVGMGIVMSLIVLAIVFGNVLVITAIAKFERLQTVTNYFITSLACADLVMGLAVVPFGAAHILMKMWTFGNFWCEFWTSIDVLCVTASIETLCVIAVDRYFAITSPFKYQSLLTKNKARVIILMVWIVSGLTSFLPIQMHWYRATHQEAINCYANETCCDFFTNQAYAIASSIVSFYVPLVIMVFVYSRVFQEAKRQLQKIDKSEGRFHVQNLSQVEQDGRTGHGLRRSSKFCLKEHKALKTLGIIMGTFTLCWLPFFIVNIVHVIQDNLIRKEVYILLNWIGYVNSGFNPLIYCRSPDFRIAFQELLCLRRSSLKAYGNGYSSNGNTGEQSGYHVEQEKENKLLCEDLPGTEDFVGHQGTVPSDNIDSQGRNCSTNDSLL
Chain of Beta-adrenergic receptor kinase 1 (Homo sapiens) (P25098 whole entry, looked up): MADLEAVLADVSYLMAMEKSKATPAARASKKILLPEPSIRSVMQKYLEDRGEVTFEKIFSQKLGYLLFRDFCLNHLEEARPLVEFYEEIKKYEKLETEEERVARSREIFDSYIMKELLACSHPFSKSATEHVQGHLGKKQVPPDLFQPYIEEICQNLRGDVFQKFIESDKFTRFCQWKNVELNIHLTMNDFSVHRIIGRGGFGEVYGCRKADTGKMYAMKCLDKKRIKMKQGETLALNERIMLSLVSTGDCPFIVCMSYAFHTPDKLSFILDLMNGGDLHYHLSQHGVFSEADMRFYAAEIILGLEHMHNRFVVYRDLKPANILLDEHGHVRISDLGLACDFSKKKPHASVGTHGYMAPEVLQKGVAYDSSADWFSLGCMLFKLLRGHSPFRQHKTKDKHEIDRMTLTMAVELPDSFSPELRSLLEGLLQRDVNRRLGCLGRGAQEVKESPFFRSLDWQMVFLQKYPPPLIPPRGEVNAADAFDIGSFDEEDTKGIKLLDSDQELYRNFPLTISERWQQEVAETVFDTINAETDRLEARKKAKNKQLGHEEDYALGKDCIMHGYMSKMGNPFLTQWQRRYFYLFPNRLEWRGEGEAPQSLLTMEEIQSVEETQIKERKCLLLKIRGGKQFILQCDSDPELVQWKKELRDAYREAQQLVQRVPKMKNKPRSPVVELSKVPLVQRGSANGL
Chain of Integrin beta-1 (Homo sapiens) + Integrin alpha-4 (Homo sapiens) (P05556 whole entry, looked up): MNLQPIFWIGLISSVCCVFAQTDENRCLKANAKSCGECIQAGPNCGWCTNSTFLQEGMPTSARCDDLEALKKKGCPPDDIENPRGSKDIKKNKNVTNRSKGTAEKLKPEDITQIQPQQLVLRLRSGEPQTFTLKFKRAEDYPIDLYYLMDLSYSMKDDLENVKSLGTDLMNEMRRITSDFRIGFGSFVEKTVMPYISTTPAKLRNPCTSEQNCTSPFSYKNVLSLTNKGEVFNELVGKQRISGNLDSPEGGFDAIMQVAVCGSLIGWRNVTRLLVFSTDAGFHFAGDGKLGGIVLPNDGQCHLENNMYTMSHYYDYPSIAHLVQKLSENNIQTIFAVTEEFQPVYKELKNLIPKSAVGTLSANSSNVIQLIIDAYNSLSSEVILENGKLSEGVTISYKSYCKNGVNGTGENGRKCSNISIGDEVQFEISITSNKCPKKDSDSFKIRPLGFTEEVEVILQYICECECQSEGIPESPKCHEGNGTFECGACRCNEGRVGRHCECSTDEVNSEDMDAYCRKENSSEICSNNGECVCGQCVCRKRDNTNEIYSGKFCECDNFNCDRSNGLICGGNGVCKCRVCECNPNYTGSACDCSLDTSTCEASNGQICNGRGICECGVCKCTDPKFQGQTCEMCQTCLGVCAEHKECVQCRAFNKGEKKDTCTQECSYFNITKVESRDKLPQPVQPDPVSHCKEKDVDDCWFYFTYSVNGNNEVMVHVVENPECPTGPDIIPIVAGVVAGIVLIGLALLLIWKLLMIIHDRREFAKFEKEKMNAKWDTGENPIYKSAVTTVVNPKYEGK
Chain of Integrin beta-1 (Homo sapiens) + Integrin alpha-4 (Homo sapiens) (P13612 whole entry, looked up): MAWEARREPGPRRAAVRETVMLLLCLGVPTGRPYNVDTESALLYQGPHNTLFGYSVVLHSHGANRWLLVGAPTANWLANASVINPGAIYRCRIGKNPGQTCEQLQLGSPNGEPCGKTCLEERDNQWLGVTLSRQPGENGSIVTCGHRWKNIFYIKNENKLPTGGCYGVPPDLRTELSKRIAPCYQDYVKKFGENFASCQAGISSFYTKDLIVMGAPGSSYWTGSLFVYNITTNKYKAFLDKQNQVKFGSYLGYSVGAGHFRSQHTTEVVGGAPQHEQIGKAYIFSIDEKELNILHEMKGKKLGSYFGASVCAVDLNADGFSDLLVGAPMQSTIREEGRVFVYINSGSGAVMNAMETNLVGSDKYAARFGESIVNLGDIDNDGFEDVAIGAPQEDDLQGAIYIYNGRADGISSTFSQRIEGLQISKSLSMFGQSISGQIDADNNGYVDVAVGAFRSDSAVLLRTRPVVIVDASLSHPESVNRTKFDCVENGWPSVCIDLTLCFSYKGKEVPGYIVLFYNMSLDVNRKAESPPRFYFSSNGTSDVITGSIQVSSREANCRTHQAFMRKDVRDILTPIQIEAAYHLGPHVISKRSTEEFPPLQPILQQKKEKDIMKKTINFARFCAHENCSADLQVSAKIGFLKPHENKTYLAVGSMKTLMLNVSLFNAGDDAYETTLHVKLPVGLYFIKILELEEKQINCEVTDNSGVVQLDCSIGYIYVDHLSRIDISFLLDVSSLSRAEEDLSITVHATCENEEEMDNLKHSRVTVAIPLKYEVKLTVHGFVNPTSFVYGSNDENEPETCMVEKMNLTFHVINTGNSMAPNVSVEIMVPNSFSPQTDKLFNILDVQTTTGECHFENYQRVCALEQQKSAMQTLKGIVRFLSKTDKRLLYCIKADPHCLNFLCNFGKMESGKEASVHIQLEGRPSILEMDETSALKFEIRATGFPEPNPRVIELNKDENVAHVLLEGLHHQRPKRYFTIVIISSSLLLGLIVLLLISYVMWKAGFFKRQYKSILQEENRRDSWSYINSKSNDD

## O=C(NCCN1CCCCC1)c1c(O)c2ccccc2[nH]c1=O
[1]
  double positive events: 61.8%
  vesicle binding response: 38% (inactive)
[2]
  inhibition: -6.68% (inactive)
[3]
  aptamer binding inhibition: -4% (inactive)
[4]
  response: 0.73% (inactive)
[5]
  inhibition: 5.65% (inactive)
[6]
  response: 3.25% (inactive)
[7]
  binding (% of control): 109% (inactive)
[8]
  efflux inhibition (fraction of control): 0.49 (active)
[9]
  inhibition: -4% (inactive)
[10]
  differentiation response: 21.8% (inactive)

## CC1=C/C(=N\OS(=O)(=O)c2ccccc2)C=CC1=O
[11]
  GFP response vs DMSO: 126% (inactive)
[12]
  GFP response vs DMSO: 145% (inactive)
[13]
  GFP response vs DMSO: 103% (inactive)
[14]
  GFP response vs DMSO: 109% (inactive)
[15]
  percent response vs DMSO: 101% (inactive)

## COc1ccc(-c2nc(CS(=O)(=O)CC(=O)NCc3cccc(Br)c3)c(C)o2)cc1
[11]
  GFP response vs DMSO: 109% (inactive)
[12]
  GFP response vs DMSO: 119% (inactive)
[13]
  GFP response vs DMSO: 101% (inactive)
[14]
  GFP response vs DMSO: 113% (inactive)
[15]
  percent response vs DMSO: 99.3% (inactive)

## Oc1ccc(Cl)cc1Cc1cc(Cl)ccc1O
[1]
  double positive events: 63.4%
  vesicle binding response: 194% (inactive)
[16]
  superoxide response (% of plate): 110% (inactive)
[3]
  aptamer binding inhibition: 3% (inactive)
[4]
  response: 17.5% (inactive)
[5]
  inhibition: 24.9% (inactive)
[6]
  response: 0.73% (inactive)
[7]
  binding (% of control): 108% (inactive)
[8]
  efflux inhibition (fraction of control): -0.04 (inactive)
[9]
  inhibition: 11% (inactive)
[10]
  differentiation response: 4.2% (inactive)

## CC(C)NC[C@@H](O)c1ccc(O)c(O)c1
[1]
  double positive events: 58%
  vesicle binding response: 125% (inactive)
[2]
  inhibition: -27.9% (inactive)
[16]
  superoxide response (% of plate): 97.4% (inactive)
[5]
  inhibition: 0.64% (inactive)
[6]
  response: 11.9% (inactive)
[7]
  binding (% of control): 97.3% (inactive)
[8]
  efflux inhibition (fraction of control): 0 (inactive)
[9]
  inhibition: 2% (inactive)
[10]
  differentiation response: -7.5% (inactive)

## COc1ccc(C2(C)ON(c3ccccc3C(F)(F)F)C2=O)cc1 (stereo not given)
[11]
  GFP response vs DMSO: 113% (inactive)
[12]
  GFP response vs DMSO: 103% (inactive)
[13]
  GFP response vs DMSO: 100% (inactive)
[14]
  GFP response vs DMSO: 100% (inactive)
[15]
  percent response vs DMSO: 101% (inactive)
[17]
  fluorescence change (kMESF span): 0.5 (inactive)

## Clc1cccc(CN2COc3c(cc(Cl)c4cccnc34)C2)c1
[11]
  GFP response vs DMSO: 127% (inactive)
[12]
  GFP response vs DMSO: 130% (inactive)
[13]
  GFP response vs DMSO: 101% (inactive)
[14]
  GFP response vs DMSO: 95% (inactive)
[15]
  percent response vs DMSO: 95.3% (inactive)
[17]
  fluorescence change (kMESF span): 1.92 (inactive)

## CCN1/C(=C/c2ccc3ccc(C)cc3[n+]2CC)Sc2ccccc21
[11]
  GFP response vs DMSO: 392% (active)
[12]
  GFP response vs DMSO: 1240% (active)
[13]
  GFP response vs DMSO: 136% (inactive)
[14]
  GFP response vs DMSO: 1630% (active)
[15]
  percent response vs DMSO: 203% (active)

## COC(=O)c1cc(-c2ccc(OC)c(OC)c2)on1
[1]
  double positive events: 64.8%
  vesicle binding response: 155% (inactive)
[2]
  inhibition: -0.45% (inactive)
[3]
  aptamer binding inhibition: -1% (inactive)
[4]
  response: 17.4% (inactive)
[5]
  inhibition: 35.3% (inactive)
[6]
  response: -27.6% (inactive)
[7]
  binding (% of control): 107% (inactive)
[8]
  efflux inhibition (fraction of control): 0.61 (active)
[9]
  inhibition: 0% (inactive)
[10]
  differentiation response: 31.5% (inactive)

## Cc1cc(C)c2nc3nc(C)cc(C)c3c(N)c2c1
[11]
  GFP response vs DMSO: 99% (inactive)
[12]
  GFP response vs DMSO: 103% (inactive)
[13]
  GFP response vs DMSO: 76.7% (inactive)
[14]
  GFP response vs DMSO: 93.9% (inactive)
[15]
  percent response vs DMSO: 75.9% (inactive)

## Cc1ccc(S/C(=N\S(=O)(=O)c2ccc(Cl)cc2)c2ccccc2)cc1
[11]
  GFP response vs DMSO: 101% (inactive)
[12]
  GFP response vs DMSO: 105% (inactive)
[13]
  GFP response vs DMSO: 98% (inactive)
[14]
  GFP response vs DMSO: 107% (inactive)
[15]
  percent response vs DMSO: 99.1% (inactive)

## O=C(NC(=S)NC1CCS(=O)(=O)C1)c1cccc([N+](=O)[O-])c1 (stereo not given)
[11]
  GFP response vs DMSO: 101% (inactive)
[12]
  GFP response vs DMSO: 105% (inactive)
[13]
  GFP response vs DMSO: 101% (inactive)
[14]
  GFP response vs DMSO: 105% (inactive)
[15]
  percent response vs DMSO: 106% (inactive)

## Cc1ccc2nc(N(CCN(C)C)C(=O)C3=COCCO3)sc2c1
[11]
  GFP response vs DMSO: 102% (inactive)
[12]
  GFP response vs DMSO: 105% (inactive)
[13]
  GFP response vs DMSO: 98.9% (inactive)
[14]
  GFP response vs DMSO: 103% (inactive)
[15]
  percent response vs DMSO: 104% (inactive)

## COC(=O)C[n+]1cccc2ccccc21
[11]
  GFP response vs DMSO: 106% (inactive)
[12]
  GFP response vs DMSO: 103% (inactive)
[13]
  GFP response vs DMSO: 100% (inactive)
[14]
  GFP response vs DMSO: 118% (inactive)
[15]
  percent response vs DMSO: 105% (inactive)
